Growth data for 8 compounds are collected here from PubChem BioAssay (NCI).

Among the test systems are HT29 colon; SNB-75 CNS; SNB-19 CNS; U251 CNS; PC-3 prostate; SK-MEL-5 melanoma; UACC-62 melanoma; LOX IMVI melanoma; SK-MEL-2 melanoma; EKVX NSCLC; SN12C renal; UO-31 renal; TK-10 renal; ACHN renal; CAKI-1 renal; A498 renal; CCRF-CEM leukemia; MOLT-4 leukemia; SR leukemia; SK-MEL-28 melanoma.
Experiment in all cases: NCI-60 one-dose screen, 48 h (100 = growth as untreated, 0 = no growth, -100 = all killed)
Settings in all cases: 10 µM

About 83,000 compounds went through this panel and 20% of them were active in at least one assay; those are over-represented in the sample as a whole.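 Method: cells in 96-well plates; compound added at one concentration; 48 h incubation; percent growth measured; values under 10 scored active.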 Unmarked numbers belong to inactive results. Activity calls are given as the source filed them.

In the case of `CN1CC[C@@H](c2c(O)cc(O)c3c(=O)cc(-c4ccccc4Cl)oc23)[C@@H](O)C1`, the growth was -7.65% (active) in the experiment on HT29 colon; -71.9% (active) in the experiment on SNB-75 CNS; 13.6% in the experiment with SNB-19 CNS; 8.62% (active) in the experiment on U251 CNS; -48.9% (active) with PC-3 prostate; -38.5% (active) in the experiment on SK-MEL-5 melanoma. Further, the growth is -48.8% (active) in the experiment with UACC-62 melanoma; 5.25% (active) in the experiment with LOX IMVI melanoma; -40.7% (active) with SK-MEL-2 melanoma; 9.74% (active) with EKVX NSCLC; 26.8% in the experiment with SN12C renal; -5.67% (active) in the experiment with UO-31 renal. Moreover, the growth was 0.554% (active) in the experiment with TK-10 renal; -14.1% (active) in the experiment on ACHN renal; 5.1% (active) in the experiment with CAKI-1 renal; -40.8% (active) in the experiment on A498 renal; -9.53% (active) in the experiment with CCRF-CEM leukemia; -6.09% (active) in the experiment with MOLT-4 leukemia. Besides, the growth in the experiment on SR leukemia is -4.82% (active).

Take `CCCCCCCCCCCCCCCCCCOCC(COCCOCC[N+]1(CCCCCC(=O)[O-])CCCC1)Oc1ncccn1` (configuration not stated): the growth with HT29 colon was 22.7%; in the experiment with SNB-75 CNS, 6.6% (active); in the experiment with SNB-19 CNS, 18.5%; in the experiment on U251 CNS, 8.23% (active); with PC-3 prostate, 0.371% (active); in the experiment with SK-MEL-5 melanoma it was 45.3%. Also, the growth is 54.4% in the experiment on UACC-62 melanoma; 39.9% in the experiment with LOX IMVI melanoma; 70.3% in the experiment on SK-MEL-2 melanoma; 63.4% with EKVX NSCLC; 46.6% with SN12C renal; 98.7% with UO-31 renal. Besides, the growth in the experiment on TK-10 renal is 7.83% (active); in the experiment on ACHN renal it was 69.2%; in the experiment on CAKI-1 renal it was 93.5%; in the experiment with A498 renal, 73.7%; with CCRF-CEM leukemia it was 32.3%; in the experiment on MOLT-4 leukemia, 32.5%. The growth in the experiment on SR leukemia is 29.9%.

Consider `Nc1ncn(C2OC(CO)C(O)C2O)c(=O)n1` (configuration not stated), for which the growth in the experiment on HT29 colon is 6.45% (active); in the experiment on SNB-75 CNS, -32.7% (active); in the experiment with SNB-19 CNS it was 17.2%; with U251 CNS it was 5.19% (active); in the experiment on PC-3 prostate, -30.7% (active); in the experiment with SK-MEL-5 melanoma it was 25.5%. For the same compound, the growth with UACC-62 melanoma was -8.83% (active); with LOX IMVI melanoma it was -33.7% (active); in the experiment with SK-MEL-2 melanoma it was -21.2% (active); with EKVX NSCLC, 44.9%; in the experiment with SN12C renal it was 17.4%; with UO-31 renal it was 0.167% (active). Moreover, the growth is 4.79% (active) in the experiment on TK-10 renal; -21.7% (active) with ACHN renal; -2.03% (active) in the experiment with CAKI-1 renal; 19% in the experiment on A498 renal; -7.84% (active) in the experiment with CCRF-CEM leukemia; 0.695% (active) with MOLT-4 leukemia. Besides, the growth in the experiment with SR leukemia is -1.52% (active).

For the compound `COc1ccc(-c2nn(-c3cccc(NC(=O)Nc4ccc(Cl)c(C(F)(F)F)c4)c3)cc2-c2ccncc2)cc1Cl`, the growth was 2.78% (active) with HT29 colon; 25.6% with SNB-75 CNS; 32.2% in the experiment on SNB-19 CNS; -41.1% (active) with U251 CNS; 2.84% (active) in the experiment with PC-3 prostate; 14.7% in the experiment on SK-MEL-5 melanoma. Also, the growth in the experiment with UACC-62 melanoma was -2.96% (active); in the experiment on LOX IMVI melanoma, 19.9%; in the experiment on SK-MEL-28 melanoma, 23%; in the experiment on SN12C renal, 21.1%; with UO-31 renal, -11.2% (active); with TK-10 renal, 10.3%. Also, the growth is 12.6% in the experiment on ACHN renal; 9.1% (active) with CAKI-1 renal; -0.894% (active) in the experiment with A498 renal; -3.16% (active) with CCRF-CEM leukemia; -6.09% (active) in the experiment with MOLT-4 leukemia; -18.4% (active) in the experiment with SR leukemia.

For the compound `O=C1NC(=O)c2ncccc21`, the growth was 108% with HT29 colon; 98% in the experiment with SNB-75 CNS; 107% with SNB-19 CNS; 106% with U251 CNS; 107% with PC-3 prostate; 95.1% in the experiment on SK-MEL-5 melanoma. The growth with UACC-62 melanoma was 112%; in the experiment on LOX IMVI melanoma, 101%; in the experiment with SK-MEL-28 melanoma it was 110%; with SN12C renal, 105%; with UO-31 renal, 104%; in the experiment with ACHN renal, 110%. Besides, the growth in the experiment with CAKI-1 renal is 96.4%; in the experiment with A498 renal, 110%; in the experiment with CCRF-CEM leukemia it was 99.1%; with MOLT-4 leukemia it was 106%; in the experiment on SR leukemia, 111%.

Consider `COc1ccc(S(=O)(=O)NCCCNc2nccc(-c3c(-c4ccc(F)cc4)nc4sccn34)n2)cc1`, for which the growth in the experiment with HT29 colon is 11%; in the experiment with SNB-75 CNS it was 49.3%; in the experiment with SNB-19 CNS, 99.1%; in the experiment on U251 CNS, 50%; in the experiment on PC-3 prostate, 52.9%; in the experiment with SK-MEL-5 melanoma, 49.5%. Besides, the growth with UACC-62 melanoma is 48.5%; with LOX IMVI melanoma it was 40.1%; in the experiment on SK-MEL-28 melanoma, 73.5%; in the experiment with SN12C renal, 59.5%; in the experiment on UO-31 renal, 22.1%; in the experiment with TK-10 renal it was 60.5%. Moreover, the growth with ACHN renal was 36.5%; in the experiment with CAKI-1 renal, 39.4%; with A498 renal it was 58.5%; in the experiment on CCRF-CEM leukemia, 37.6%; in the experiment on MOLT-4 leukemia it was 34.4%; in the experiment with SR leukemia, 28.3%.

With `C=C(Cl)[C@@](Cl)(CBr)CC[C@@H](Br)C(C)(C)Cl`, the growth is -88.2% (active) in the experiment with HT29 colon; -96.8% (active) in the experiment on SNB-75 CNS; -74.9% (active) in the experiment with SNB-19 CNS; -97.9% (active) with U251 CNS; -92.7% (active) with PC-3 prostate; 87.9% with SK-MEL-5 melanoma. The growth in the experiment on UACC-62 melanoma is -25.9% (active); in the experiment on LOX IMVI melanoma, 94.5%; in the experiment with SK-MEL-2 melanoma, -30.8% (active); in the experiment on EKVX NSCLC, -79% (active); in the experiment with SN12C renal, 72%; in the experiment with UO-31 renal, -96.8% (active). In addition, the growth is -98.9% (active) with TK-10 renal; -99.4% (active) with ACHN renal; -98.7% (active) in the experiment on CAKI-1 renal; 99.3% in the experiment on A498 renal; 94.3% with CCRF-CEM leukemia; 81.1% in the experiment on MOLT-4 leukemia. Besides, the growth in the experiment with SR leukemia was 75.6%.

Regarding `COc1ccc(-c2nn(-c3cccc(NC(=O)c4ccc(Cl)c(Cl)c4)c3)cc2-c2ccncc2)cc1Cl`, the growth was 78.2% in the experiment on HT29 colon; 74.8% in the experiment on SNB-75 CNS; 87.1% in the experiment with SNB-19 CNS; 64% in the experiment with U251 CNS; 48.6% in the experiment on PC-3 prostate; 78.8% with SK-MEL-5 melanoma. Further, the growth is 83.7% in the experiment on UACC-62 melanoma; 91.2% in the experiment with LOX IMVI melanoma; 75.3% with SK-MEL-28 melanoma; 86.7% with SN12C renal; 47.6% in the experiment with UO-31 renal; 85% in the experiment on TK-10 renal. In addition, the growth with ACHN renal is 78.8%; in the experiment on CAKI-1 renal, 73.1%; with A498 renal, 54.7%; with CCRF-CEM leukemia it was 61.7%; with MOLT-4 leukemia it was 62.7%; with SR leukemia, 24.3%.
